High-throughput results: PubChem BioAssay, National Center for Advancing Translational Sciences (NCATS)
TRHR agonist = activates the human TRH receptor; P34981; TRHR cells, calcium flux fluo-8, FDSS agonist mode; activation, % at 2 µM; 360,000 tested, 0.18% active; AID 493084; further: 0% is about no effect
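Agonist-mode FDSS calcium read (Ex 480/Em 530, 1 s cycles) in 1536-well TRHR cells with fluo-8 dye, after 10-cycle baseline and 23 nL compound addition; TRH at EC20 (10 nM final) added afterwards for the enhancer phase.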
D1 PAM = potentiators of human D1 dopamine receptor. P21728. HEK293 TREx D1 cells, calcium flux, dopamine EC20 potentiation. potentiation, % at 10 µM. 360,000 tested, 0.036% active; in the data active means potentiation above about 30%; further: 0% is about no effect
Target sequence (P21728 whole entry, looked up): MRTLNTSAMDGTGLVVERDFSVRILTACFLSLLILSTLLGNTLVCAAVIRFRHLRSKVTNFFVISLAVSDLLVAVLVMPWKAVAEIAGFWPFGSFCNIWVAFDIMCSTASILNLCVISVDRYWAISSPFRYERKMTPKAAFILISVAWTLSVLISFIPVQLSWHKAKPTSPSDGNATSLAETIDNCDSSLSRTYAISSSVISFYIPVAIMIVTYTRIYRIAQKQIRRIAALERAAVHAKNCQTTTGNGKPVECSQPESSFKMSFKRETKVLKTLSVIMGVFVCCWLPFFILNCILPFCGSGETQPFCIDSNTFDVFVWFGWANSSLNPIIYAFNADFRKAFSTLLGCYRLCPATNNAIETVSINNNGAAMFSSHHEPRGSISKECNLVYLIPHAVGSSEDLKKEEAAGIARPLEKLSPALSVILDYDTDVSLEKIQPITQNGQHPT
Glioma ERSR ind = inducers of ER stress response in human glioma cells. U87-MG GRP78 promoter luciferase reporter, 16 h. Potency, µM, without a hit: at the top dose activation, usual class: activators. 420,000 tested, 0.02% active. AID 602332; active means well fitted activation curve with a large enough effect; inconclusive means small, poorly fitted or top-dose-only effect; inactive means no such curve, though single readings can be large or run the other way; further: potency means the concentration at half of the fitted maximal effect; series mostly up to about 76 µM; % of control where 0% means no effect; nearly all actives have a fitted effect of over 35% in size
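Stably transfected U87-MG glioma cells carrying a GRP78-based luciferase sensor; 16 h compound incubation. Luminescence end-point read 10 min after Bright-Glo addition at room temperature.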
D1 antagonist = human D1 dopamine receptor antagonism. activity change, negative = inhibition, % at 10 µM. P21728. 360,000 tested, 3.2% active. HEK293 TREx D1 cells, calcium flux, dopamine EC80; active compounds read low; in the data active means activity change below about -30%; further: on the % scale 0 is the no-effect control and ±100 the full control effect
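Compound effects on dopamine-evoked calcium signalling were measured in tetracycline-induced HEK293 Trex D1 cells. Dopamine at EC80 followed a 180 s compound pre-read, and fluorescence was tracked kinetically for 180 s more.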
D1 agonist = agonists of human D1 dopamine receptor. P21728. HEK293 T-REx D1 cells, calcium flux, agonist mode. activation, % at 2 µM. 360,000 tested, 1% active; further: 0% is about no effect
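Tetracycline-induced HEK293 TREx D1 cells, force-coupled to calcium signalling, were dye-loaded with a no-wash calcium kit. Compound was pin-added after a 10 s baseline. Fluorescence was read kinetically at 1 cycle/s for 180 s, with calcium rises flagged as agonism.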
TRHR enhancer = allosterically enhances the human TRH receptor; AID 493056; TRHR cells, fluo-8 calcium fluorescence, EC20 TRH enhancement; 360,000 tested, 0.66% active; enhancement, % at 2 µM; P34981; in the data active means enhancement above about 30%; further: 0% is about no effect
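Enhancer read-out: after compound pinning and an initial kinetic agonist-mode read, an EC20 of TRH (10 nM final) was injected and fluo-8 calcium signal (Ex 480/Em 530) followed at 1 s/cycle for 100 cycles in TRHR-expressing cells.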
Starred values were filed as active, the others as inactive; u = inconclusive; x = not tested or not shown. Shown are actives, neighbours in structure and some others; about 4% of the full set was active somewhere. Unless noted, no stated cut-off is given here; in the data, active means activation above about 30%; inactive means the rest.

SMILES	TRHR agonist	D1 PAM	Glioma ERSR ind	D1 antagonist	D1 agonist	TRHR enhancer
O=C(C1CCN(S(=O)(=O)c2ccccc2)CC1)N1CCc2ccccc21	247*	-2	-4%	8	333*	60*
Cc1ccc2onc(CC(=O)Nc3cc(F)ccc3F)c2c1	0	-3	x	-81*	-1	-6
Cc1cccc(-c2nc(CCNC(=O)c3ccccc3Br)cs2)c1	-1	-6	-2%	-39*	3	-7
C[C@H](NC(=O)c1nc[nH]c1C(=O)N[C@@H](CCCCNC(=O)OC(C)(C)C)C(=O)OC(C)(C)C)C(=O)OCc1ccccc1	1	-5	u	19	14	-4
COC(=O)CN1C(CN2CCOCC2)=Nc2ccc(Br)cc2C1c1ccccc1 (stereo unspecified)	1	-7	-8%	-49*	1	4
O=C(COc1cccc(C(F)(F)F)c1)Nc1cccnc1	0	0	0%	-31*	2	-4
Cc1ccc(N(Cc2cccs2)C(=O)c2ccc(Br)o2)cc1	0	-2	-3%	-19	8	-11
O=C(NCC1CCN(S(=O)(=O)c2ccccc2)CC1)Nc1ccc(F)cc1F	-1	-3	-5%	-58*	5	-8
CCc1cccc(NC(=O)Cn2c(-c3ccccc3)cc(C(C)=O)c2C)c1	-1	-7	-7%	-33*	2	-2
COc1cc(=O)n2c(c1C(=O)N(C)Cc1nonc1C)CCN(Cc1cc(C)ccc1C)CC2	x	x	-2%	x	x	x
COc1ccc(-n2c(-c3ccco3)nc3c(cnn3-c3ccc(C)cc3)c2=O)cc1	1	-3	3%	-2	5	5
CCCCNC(=O)NS(=O)(=O)c1ccc(CO)cc1	x	x	0%	x	x	x
CCCn1c(=O)c(C(=O)Nc2ncccc2C)c(O)c2ccccc21	5	0	2%	-16	49*	-5
CN(C)c1ccc(/C=C/c2cc(/C=C/c3ccc(N(C)C)cc3)c3ccccc3n2)cc1	x	x	-10%	x	x	x
NCCSc1c(-c2ccc(Cl)cc2)[nH]c2ccccc12	0	-8	-2%	2	26	-2
CN(C)c1ccc(/C=C/c2ccnc3cc(Cl)cc(Cl)c23)cc1	x	x	-1%	x	x	x
CN(C)c1ccc(N=Cc2ccncc2)cc1	x	x	-1%	x	x	x
C=CC[C@@H]1C=C[C@@H](O/N=C2/[C@H]3O[C@@H]3[C@@H](O)[C@H]3[C@H]2CCn2c(=O)n(-c4ccccc4)c(=O)n23)[C@@H](CO)O1	x	x	-3%	x	x	x
CN(CC(=O)Nc1ccc(N2CCOCC2)cc1)C(=O)c1cc(F)c(F)cc1Cl	0	-7	-1%	-42*	0	-1
CCN1C(=O)c2ccccc2Sc2ccc(C(=O)NCCCN3CCOCC3)cc21	-1	-11	-4%	-4	1	32*
Oc1cccc(Nc2nc(O)c(/C=C3\C=Nc4ccccc43)s2)c1	11	-6	0%	-17	34*	-7
O=C(NCCc1ccccc1)[C@@H]1CC=C[C@@H]2CCN(C3CC3)C(=O)[C@@H]21	x	x	-4%	x	x	x
CN(Cc1cccs1)C(=O)/C=C/c1ccccc1[N+](=O)[O-]	0	-8	3%	-41*	10	13
COc1ccc(Nc2c(-c3ccc(OC)cc3)nc3cnccn23)cc1	-1	-3	-4%	4	-1	34*
O=S(=O)(Nc1ccccc1)c1ccc(Oc2ncc(C(F)(F)F)cc2Cl)cc1	3	-2	-15%	-3	32*	2
SMILES	TRHR agonist	D1 PAM	Glioma ERSR ind	D1 antagonist	D1 agonist	TRHR enhancer
CCN1C(=NCCOC)N[C@@H](c2cccc(F)c2)C(C(=O)OC)=C1C	0	3	-6%	-5	2	8
COc1ccccc1CCNC(=O)Cn1ccc2cc(S(=O)(=O)N3CCCC3)ccc21	0	-9	-9%	-31*	7	-12
Nc1ccc(Cc2ccc(C=O)cc2)cc1	x	x	-3%	x	x	x
O=C(Nc1ccc(Cl)cc1)Nc1ccccc1CC[N+](=O)[O-]	0	-8	3%	-39*	35*	-4
CCc1ccc(-c2cc(C(=O)N/N=C/c3ccccn3)[nH]n2)cc1	0	2	-4%	1	0	3
CC1CCCN(C(=O)CSCC(=O)Nc2nc(-c3cccs3)cs2)C1 (stereo unspecified)	3	x	3%	-84*	12	-5
CCc1cc(=O)oc2cc(OCC(=O)NCCCn3ccnc3)ccc12	0	-3	-5%	-37*	3	-4
Cc1ccc(S(=O)(=O)NCCc2cn3ccsc3n2)cc1	0	1	-1%	-73*	0	2
CSc1nnc(CNC(=O)/C=C/c2ccccc2Cl)n1-c1ccc(F)cc1	x	x	-1%	x	x	x
Cc1ccc(-c2noc(CCC(=O)NCC3CCN(Cc4cccc(C)c4)CC3)n2)cc1	4	-10	-3%	-24	51*	6
O=C(CNC(=O)c1ccc(Cl)cc1Cl)OCC(=O)N1CCCC1	1	-1	0%	-23	1	1
CCCc1cc(C(=O)NCc2ccco2)no1	0	-9	0%	-35*	0	-2
Cn1cc(S(=O)(=O)N2CCOCC2)cc1C(=O)NCc1ccccc1Cl	0	-3	-1%	2	1	-3
COc1ccc(CCNC(=S)Nc2cccc(C)c2)cc1	-1	-6	-3%	1	-1	-6
CC(C)(C=O)Cc1cc(C(C)(C)C)c(O)c(C(C)(C)C)c1	0	10	0%	38	8	0
CC(C)Oc1cccc(C(=O)C2CCCN(C(=O)c3ccc4c(c3)OCO4)C2)c1 (stereo unspecified)	0	-4	-4%	-12	2	3
Cc1cc2c(s1)c1cnn(Cc3ccc(F)cc3)c(=O)c1n2C	0	-4	x	3	0	2
CC1=CC(C)(C)Nc2ccc(C)cc21	0	3	-2%	4	1	-4
CN(C)c1cccc(C(=O)Nc2ccc(S(=O)(=O)Nc3nccs3)cc2)c1	x	x	9%	x	x	x
Oc1cncc(-c2cccnc2)c1	1	4	2%	x	-3	31*
Cn1cc(CN2CCN(CCO)CC2)c(-c2ccc(Oc3ccccc3)cc2)n1	1	3	-1%	-3	5	6
CCn1cc([N+](=O)[O-])c(C(=O)NCc2ccc3c(c2)OCO3)n1	0	-1	-1%	1	1	-1
O=C(CN1Cc2ccccc2OC(c2ccsc2)C1)N1CCC(c2nc3ccccc3[nH]2)CC1 (stereo unspecified)	x	x	0%	x	x	x
CCOc1ccc(-c2nnc(SCC(=O)NCc3ccc(C)cc3)nc2-c2ccc(OCC)cc2)cc1	0	1	-3%	-12	0	-5
